# p53 PUMA act: mutant p53 pathway reactivation; SW480 PUMA-promoter luciferase; activation, % at 9.98 µM; hit rate 1.5% among 28,000; AID 624151; in the data active = activation above about 52%
# STK33 kin inh: human STK33 kinase inhibition; inhibition, % at 12.5 µM; ADP-Glo luminescence, MBP substrate; AID 2322; hit rate 0.44% among 27,000; in the data active = inhibition above about 20%
# ID4 binder: binds human ID4 protein on microarray; small molecule microarray, Flag-ID4 binding, fluorescence F/B; hit rate 1.2% among 31,000; calls only; AID 624137; call rule not given here;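 also: a binder raises fluorescence above local background on the spot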
# Target sequence (P47928 whole entry, looked up): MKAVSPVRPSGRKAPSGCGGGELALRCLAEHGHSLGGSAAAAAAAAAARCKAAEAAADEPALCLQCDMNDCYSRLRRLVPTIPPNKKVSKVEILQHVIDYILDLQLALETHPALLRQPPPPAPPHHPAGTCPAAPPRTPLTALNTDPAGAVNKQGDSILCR
# A number is an active result; – = inactive; · = not tested or not shown; + = active, no number. The list is not random: actives were taken first. Their share in the collection is about 2%.
SMILES,p53 PUMA act,STK33 kin inh,ID4 binder
O=C1c2ccccc2C2CC(c3cc(Cl)ccc3Cl)=NN12 (stereo not drawn),79,·,–
CC1Sc2ccc(Cl)cc2C(=O)/C1=C/N(C)C (stereo not drawn),–,·,–
O=C(Nc1ccc(S(=O)(=O)Nc2nccs2)cc1)c1cccnc1,–,–,–
Cc1ccc(OCC(=O)Nc2ccc3oc(-c4ccccc4C)nc3c2)cc1C,–,–,–
Cc1ccc(NC(=O)COc2cc(C)c(Br)c(C)c2)c([N+](=O)[O-])c1,–,–,–
CC1(C)C=C(c2ccc(C3=CC(C)(C)NC(C)(C)C3)s2)CC(C)(C)N1,–,·,–
CCC(=O)Nc1ccc(Cl)c(NC(=O)COc2ccccc2C)c1,107,–,–
Cn1c(SCC(=O)Nc2sc3c(c2C#N)CCCC3)nnc1-c1ccccc1,–,–,–
Cc1ccc(NC(=O)COc2ccc(Cl)cc2)c([N+](=O)[O-])c1,95,–,–
O=C(Cn1cc(C(=O)C2CC2)c2ccccc21)Nc1ccccc1C(F)(F)F,–,–,–
CCOc1ccc(OCC(=O)Nc2ccc(C)cc2[N+](=O)[O-])cc1,–,–,–
O=C1CC(c2ccc(O)c(O)c2)Oc2cc(O)cc(O)c21 (stereo not drawn),–,·,–
c1ccc(OCCCc2nc(-c3ccccn3)no2)cc1,68.9,–,–
O=C(CSc1nnc(-c2ccc(Br)cc2)o1)Nc1cccc(C(=O)O)c1,–,–,–
c1ccc2sc(SCc3nc4c5c6c(sc5ncn4n3)CCCC6)nc2c1,–,–,–
CCOC(=O)c1sc(NC(=O)c2cc3ncc(Br)cn3n2)c(C(=O)OCC)c1C,–,–,–
Cc1ccccc1OCC(=O)Nc1cccc(C(=O)O)c1,–,–,–
N#Cc1c(SCc2ccccc2Cl)nc2c(c1C(F)(F)F)CCc1occc1-2,–,·,–
CNC[C@@H]1Oc2ccc(NS(=O)(=O)c3cccs3)cc2CC(=O)N([C@H](C)CO)C[C@H]1C,–,–,+
Cn1c(=O)c2c(nc(NCCN)n2C)n(C)c1=O,–,–,–
Cc1nc(S(=O)(=O)NCC2CCN(Cc3ccc(OCCO)cc3)CC2)cn1C,·,–,·
Cn1c(SCC(=O)N2c3ccccc3Sc3ccccc32)nnc1-c1ccccc1Cl,–,–,–
N#CC(C#N)=C(N)/C(C#N)=C/c1cc(O)c(O)c(O)c1,–,20,–
COc1ccc(CN(C)C[C@@H]2Oc3ccc(NC(=O)Cc4cn(C)c5ccccc45)cc3C(=O)N([C@H](C)CO)C[C@@H]2C)cc1,–,·,–
CCc1ccc(OCC(=O)Nc2ccc(C)cc2[N+](=O)[O-])cc1,66,–,–
SMILES,p53 PUMA act,STK33 kin inh,ID4 binder
c1ccc(-c2noc(COc3cccc4ccccc34)n2)nc1,87.2,–,–
COC(=O)Cc1c(C)c2c(OCC(N)=O)cc(C)cc2oc1=O,–,–,–
Cc1ccccc1NC(=O)COc1ccc(-c2nc3sc4c(c3c(=O)[nH]2)CCCC4)cc1,–,–,–
CC(Oc1ccccc1)C(=O)Nc1cccc(-c2nnc(-c3ccccc3)o2)c1 (stereo not drawn),114,–,–
Cc1scc2c1N(C(=O)CN1CCN(C)CC1)c1ccccc1NC2=O,–,–,–
O=C(CCCCc1ccc(O)cc1)CCc1ccc(O)cc1,·,–,·

# Screening data deposited in PubChem by Broad Institute.
